Screening data (PubChem BioAssay)
A selection: hits, their analogues and other compounds. The true share with any hit is near 6.2%.
NR3A LBD binder: modulators (binders) of human NR3A ligand-binding domain; NR3A LBD differential scanning fluorimetry, Tm shift; 0% = protein alone, 100% = glycine-bound protein; Tm shift relative to glycine control, % at 25 µM; 2.5% of 340,000 active;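 active = melting temperature shift of at least 10% of the positive control shift, at one fixed dose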
Mot1-301 SUMO: blocks SUMOylation pathway, rescuing yeast Mot1-301 growth; 1% of 320,000 active; S. cerevisiae Mot1-301 growth rescue, ATP luminescence, 38.5C; percent above DMSO median, 100 means doubled; growth rescue, % at 18.8 µM;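 active = every valid replicate shows activation above 250% relative to neutral control wells; inactive = the rest, any valid replicate at or below 250%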;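 note: OY570 slx delta 5 strain wells were the positive control but not used for scaling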
NTR1 ag: activates human neurotensin receptor 1; P30989; NTR1-U2OS beta-arrestin-GFP spot imaging, agonist mode; activation, % at 20 µM; 0.17% of 330,000 active;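 active = activation at or above 40% of the spot to cytoplasm intensity ratio, with at least 20 cells analyzed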;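 note: 0% = DMSO without peptide and 100% = 100 nM NTR1 peptide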
H9c2 protect: modulators protecting cardiomyocytes from myocardial damage. H9c2 cardiomyocytes, H2O2 injury protection, ATPLite, 2 h. protection from H2O2 cell death, % at 20 µM. 0.63% of 360,000 active;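 active = compounds giving at least 50% protection of heart cells from peroxide-induced death in the single-dose screen, raw or plate-pattern-corrected value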;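 note: 0% = DMSO wells with peroxide and 100% = DMSO wells without peroxide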
AHR activator: human AHR activation; AID 2796; activation, % at 5 µM; 2.5% of 320,000 active; AHR-responsive luciferase reporter cells, luminescence; P35869; in the data active = activation above about 47%;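 note: 0% = vehicle wells and 100% = reference agonist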
AI-2 QS modul: Vibrio harveyi AI-2 quorum sensing modulation; 0.4% of 300,000 active; Vibrio harveyi JMH597 AI-2 luminescence/OD600 ratio, 9 h; active compounds read low; strain lacks LuxN and CqsS sensors; 0 = neutral-control median; activity change, % at 7.5 µM; in the data active = activity change below about -75%, passing the limit was not always enough;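 note: luminescence divided by OD600 gain over 9 h not by final OD600 alone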
NTR1 ag conf: confirmation of agonists of human NTR1; NTR1-U2OS beta-arrestin-GFP translocation imaging; shares compounds with NTR1 ag; 38% of 480 active; activation, % at 20 µM;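 active = mean activation at 20 µM of at least 40%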;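 note: 0% = DMSO without peptide and 100% = 100 nM NTR1 peptide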
The depositor's hits bear a star; x = no result given.

SMILES	NR3A LBD binder	Mot1-301 SUMO	NTR1 ag	H9c2 protect	AHR activator	AI-2 QS modul	NTR1 ag conf
O=C(NCC(c1ccco1)N1CCCC1)c1cn(-c2ccccc2)nc1-c1ccc(F)cc1 (stereo not given)	-2	x	0	-1	x	x	x
C[C@@H](NC(=O)c1[nH]cnc1C(=O)Nc1cccc(Cl)c1)c1ccccc1	26*	-18	45*	8	21	x	22
COC(=O)[C@H](CC(C)C)N1Cc2cc(OC)cc(OC)c2-c2ccccc2S1(=O)=O	5	x	2	3	x	x	x
CCOC(=O)C1Nc2ccc(C(F)(F)F)cc2C2c3ccccc3CC12 (stereo not given)	3	21	56*	2	29	14	7
O=C(CNc1cccc2ccccc12)N/N=C/c1ccc(OC(=O)/C=C/c2ccco2)cc1	6	x	x	-2	x	35	x
CC1(C(=O)NS(=O)(=O)c2ccccc2C(F)(F)F)CCN1C(=O)COc1ccc(Cl)cc1 (stereo not given)	x	x	x	1	x	x	x
CCN(CC)S(=O)(=O)c1cccc(C(=O)N/N=C/c2cccc(O)c2O)c1	-3	-19	2	24	1	10	x
COC(=O)c1ccc(/C=C/C(=O)OCC(=O)Nc2sccc2C(N)=O)cc1	-1	5	45*	2	1	x	77*
O=C1CC(c2ccccc2)Cc2nc3nc(C(F)(F)F)nn3cc21 (stereo not given)	1	-17	49*	-1	3	12	1
CSC1=NSC2=NC(=O)/C(=C\c3coc4ccccc4c3=O)C(=N)N12	6	20	x	-10	21	x	x
CC1CCC(C(C)C)C(OCC(O)CNC(C)c2ccccc2)C1 (stereo not given)	0	-23	40*	-35	-2	16	41*
COc1ccc(C(C(=O)NC2CCCC2)N(C(=O)c2snc(C(N)=O)c2N)c2ccccc2OC)cc1OC (stereo not given)	-4	13	61*	-2	2	10	2
Cc1ccc(NC2Sc3ccccc3NC2=O)cc1Cl (stereo not given)	5	81	51*	-11	5	-19	9
COc1ccc(C(C)=O)cc1CSc1ccc(S(=O)(=O)N2CCCCC2)cn1	1	5	4	-1	-1	x	x
CC1(C)CC(=O)C(C(C2=C(O)CC(C)(C)CC2=O)c2ccc(Br)s2)C(=O)C1 (stereo not given)	1	-1	59*	14	-2	13	45*
O=C(CN1C(=O)/C(=C2/SC(=S)N(CCS(=O)(=O)O)C2=O)c2ccccc21)Nc1cccc(Br)c1	4	0	0	-2	-2	x	x
Cc1ccc(-c2nc(Nc3ccc(O)cc3)c3ccccc3n2)cc1	34*	306	42*	-7	54*	27	37
COc1ccc(C(=O)NCC(=O)N=Nc2c(O)n(Cc3ccccc3)c3ccccc23)cc1OC	-5	-5	-1	6	0	28	x
O=C(COc1ccccc1)NCc1ccco1	0	x	x	2	x	x	x
Cc1ccccc1-c1nsc(SCC(=O)Nc2ccc3c(c2)OCO3)n1	3	4	3	-11	14	10	x
O=[N+]([O-])c1ccc2[nH]cc(S(=O)(=O)N3CCN(c4cccc(Cl)c4)CC3)c2c1	27*	13	41*	-16	-1	x	20
OC(Cn1cncn1)(c1ccccc1)c1ccccc1	1	175	55*	-7	3	8	-4
CCOC(=O)c1nncc(-c2ccccc2)n1	0	3	1	3	-2	x	x
CCc1nc2ccccc2c(C(=O)OCC(=O)Nc2cccc(S(=O)(=O)N3CCOCC3)c2)c1C	10	-2	60*	20	6	10	65*
CS(=O)(=O)c1ccc(Nc2nc(C(N)Cc3ccc(Cl)cc3)cs2)cc1 (stereo not given)	x	x	x	-7	x	x	x
COc1cc([N+](=O)[O-])ccc1NC(=O)Nc1cccnc1	-5	-1	0	-6	7	-4	x
